This note sets out measurements from publication PMC9838217, “Structure of SALL4 zinc finger domain reveals link between AT-rich DNA binding and Okihiro syndrome”.

Positions count from the first letter of the chain named.

In the first assay the target is T1, SALL4 ZFC4 R900W (HT-SELEX) (Mus musculus, UniProt Q8BX22 870-940, R900W).
T1 sequence: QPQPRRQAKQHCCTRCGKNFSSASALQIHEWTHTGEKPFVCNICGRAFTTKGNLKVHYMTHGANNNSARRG
The assay can be described thus: HT-SELEX; high values mean tight binding. The following applies: protein: recombinant; vector His6-GST; dsDNA, one strand shown. In short, it runs like this: (§1)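 Purified recombinant mouse SALL4 zinc finger cluster 4 (residues 870–940, 1 µg) was incubated with library DNA (1.5 µg first cycle, 200 ng later) in 100 µl of 10 mM Tris–HCl pH 7.5, 50 mM NaCl, poly(dI-dC) and DTT for 10 min at room temperature, with Ni2+ bead capture and reselection for up to 6 cycles in triplicate. MiSeq reads were scanned for 6-mers. Binding signal is each canonical k-mer's read fraction as fold change relative to the initial random library.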
For the sequence AGGGAA, the binding signal was 1.01 ± 0.045 fold-change vs cycle 0.

On to TAGTCA, for which the binding signal stood at 1.4 ± 0.0422 fold-change vs cycle 0.

In the case of AAAGTC, the binding signal is 1.25 ± 0.0636 fold-change vs cycle 0.

Regarding AATCGC, the binding signal was 0.483 ± 0.0175 fold-change vs cycle 0.

As to AAGGGA, the binding signal came out at 1.09 ± 0.0682 fold-change vs cycle 0.

On to CCGAAA, for which the binding signal is 0.559 ± 0.0265 fold-change vs cycle 0.

Consider CCAAGG, for which the binding signal stood at 0.535 ± 0.0059 fold-change vs cycle 0.

ATCGAA: the binding signal came to 1.16 ± 0.0416 fold-change vs cycle 0.

For CTTCAA, the binding signal is 1.41 ± 0.0826 fold-change vs cycle 0.

Regarding ACCGTA, the binding signal worked out at 0.818 ± 0.0316 fold-change vs cycle 0.

In the case of ACGTAA, the binding signal worked out at 1.3 ± 0.0477 fold-change vs cycle 0.

Consider CAGTGA, for which the binding signal was 0.934 ± 0.023 fold-change vs cycle 0.

With GGGTCA, the binding signal was determined as 0.513 ± 0.0178 fold-change vs cycle 0.

In the case of ACGACC, the binding signal came to 0.378 ± 0.0333 fold-change vs cycle 0.

Consider AATACA, for which the binding signal was 1.92 ± 0.0574 fold-change vs cycle 0.

For AGGTTG, the binding signal stood at 0.894 ± 0.0252 fold-change vs cycle 0.

As for ACACAC, the binding signal was determined as 0.815 ± 0.0148 fold-change vs cycle 0.

In the case of AAAGGT, the binding signal worked out at 1.41 ± 0.06 fold-change vs cycle 0.

Regarding ATGTTG, the binding signal was 1.29 ± 0.0687 fold-change vs cycle 0.

Consider AAGTCC, for which the binding signal turned out to be 0.863 ± 0.0347 fold-change vs cycle 0.

AGCCTA: the binding signal came to 0.728 ± 0.0355 fold-change vs cycle 0.

With CAACAA, the binding signal came out at 1.21 ± 0.0488 fold-change vs cycle 0.

For TAGCCA, the binding signal is 0.614 ± 0.0132 fold-change vs cycle 0.

With TCAAAA, the binding signal came to 1.58 ± 0.0814 fold-change vs cycle 0.

With CACATA, the binding signal came out at 1.28 ± 0.0534 fold-change vs cycle 0.

Regarding GATAAA, the binding signal was 1.92 ± 0.127 fold-change vs cycle 0.

For AGCACC, the binding signal amounted to 0.375 ± 0.0109 fold-change vs cycle 0.

Regarding CGAATA, the binding signal came out at 1.13 ± 0.0519 fold-change vs cycle 0.

With CAAAGC, the binding signal was found to be 0.654 ± 0.0334 fold-change vs cycle 0.

With GTATCA, the binding signal is 1.4 ± 0.0395 fold-change vs cycle 0.

Take GGCTAC: the binding signal is 0.356 ± 0.0124 fold-change vs cycle 0.

As to CTTTTC, the binding signal worked out at 1.29 ± 0.0412 fold-change vs cycle 0.

With AGAGAT, the binding signal was found to be 1.65 ± 0.139 fold-change vs cycle 0.

On to ATCCAC, for which the binding signal came to 0.953 ± 0.0135 fold-change vs cycle 0.

In the case of TAAGTA, the binding signal stood at 2.23 ± 0.16 fold-change vs cycle 0.

As to CGGAGA, the binding signal worked out at 0.45 ± 0.0336 fold-change vs cycle 0.

Take CATTCC: the binding signal worked out at 0.949 ± 0.0747 fold-change vs cycle 0.

As to CACAGA, the binding signal is 0.784 ± 0.0217 fold-change vs cycle 0.

With ATGACA, the binding signal came out at 1.41 ± 0.0578 fold-change vs cycle 0.

With GATCCA, the binding signal amounted to 0.883 ± 0.0218 fold-change vs cycle 0.

The target of another assay is T2, SALL4 ZFC4 G921D (HT-SELEX) (Mus musculus, UniProt Q8BX22 870-940, G921D).
T2 sequence: T1 sequence with W31R, G52D
The assay can be described thus: HT-SELEX; high values mean tight binding. The following applies: protein: recombinant; vector His6-GST; dsDNA, one strand shown. In short, it runs like this:
as §1
Take AGGGAA: the binding signal was 0.989 ± 0.0164 fold-change vs cycle 0.

As for TAGTCA, the binding signal amounted to 1.34 ± 0.0704 fold-change vs cycle 0.

For AAAGTC, the binding signal turned out to be 1.24 ± 0.0652 fold-change vs cycle 0.

Turning to AATCGC, the binding signal is 0.628 ± 0.0598 fold-change vs cycle 0.

In the case of AAGGGA, the binding signal was found to be 1.03 ± 0.0363 fold-change vs cycle 0.

For the sequence CCGAAA, the binding signal was 0.66 ± 0.0717 fold-change vs cycle 0.

On to CCAAGG, for which the binding signal worked out at 0.642 ± 0.0371 fold-change vs cycle 0.

As to ATCGAA, the binding signal worked out at 1.2 ± 0.0145 fold-change vs cycle 0.

Take CTTCAA: the binding signal is 1.33 ± 0.122 fold-change vs cycle 0.

On to ACCGTA, for which the binding signal was determined as 0.868 ± 0.0103 fold-change vs cycle 0.

With ACGTAA, the binding signal came out at 1.21 ± 0.0842 fold-change vs cycle 0.

For CAGTGA, the binding signal is 0.957 ± 0.0322 fold-change vs cycle 0.

As for GGGTCA, the binding signal was 0.619 ± 0.0472 fold-change vs cycle 0.

In the case of ACGACC, the binding signal is 0.508 ± 0.0872 fold-change vs cycle 0.

Regarding AATACA, the binding signal worked out at 1.74 ± 0.0979 fold-change vs cycle 0.

On to AGGTTG, for which the binding signal came out at 0.945 ± 0.0127 fold-change vs cycle 0.

On to ACACAC, for which the binding signal was determined as 0.903 ± 0.0448 fold-change vs cycle 0.

Turning to AAAGGT, the binding signal was determined as 1.29 ± 0.0787 fold-change vs cycle 0.

Turning to ATGTTG, the binding signal was 1.28 ± 0.0984 fold-change vs cycle 0.

In the case of AAGTCC, the binding signal was found to be 0.936 ± 0.0256 fold-change vs cycle 0.

As for AGCCTA, the binding signal was found to be 0.832 ± 0.0333 fold-change vs cycle 0.

Regarding CAACAA, the binding signal was 1.2 ± 0.0481 fold-change vs cycle 0.

As for TAGCCA, the binding signal was determined as 0.733 ± 0.0537 fold-change vs cycle 0.

In the case of TCAAAA, the binding signal stood at 1.5 ± 0.116 fold-change vs cycle 0.

Take CACATA: the binding signal was 1.25 ± 0.0582 fold-change vs cycle 0.

GATAAA: the binding signal was determined as 1.69 ± 0.118 fold-change vs cycle 0.

On to AGCACC, for which the binding signal came to 0.521 ± 0.0558 fold-change vs cycle 0.

Turning to CGAATA, the binding signal was 1.14 ± 0.0398 fold-change vs cycle 0.

Take CAAAGC: the binding signal was found to be 0.761 ± 0.0246 fold-change vs cycle 0.

For GTATCA, the binding signal is 1.38 ± 0.0408 fold-change vs cycle 0.

For GGCTAC, the binding signal worked out at 0.493 ± 0.0659 fold-change vs cycle 0.

In the case of CTTTTC, the binding signal came out at 1.218 ± 0.00999 fold-change vs cycle 0.

As for AGAGAT, the binding signal came to 1.53 ± 0.135 fold-change vs cycle 0.

Turning to ATCCAC, the binding signal is 0.986 ± 0.0515 fold-change vs cycle 0.

With TAAGTA, the binding signal amounted to 1.89 ± 0.229 fold-change vs cycle 0.

Take CGGAGA: the binding signal was determined as 0.543 ± 0.0379 fold-change vs cycle 0.

In the case of CATTCC, the binding signal was 0.981 ± 0.031 fold-change vs cycle 0.

As to CACAGA, the binding signal amounted to 0.8476 ± 0.00739 fold-change vs cycle 0.

Regarding ATGACA, the binding signal was determined as 1.39 ± 0.11 fold-change vs cycle 0.

GATCCA: the binding signal turned out to be 0.996 ± 0.0315 fold-change vs cycle 0.
